According to PubChem BioAssay:
The source made the active and inactive calls.

What was measured:
[1] = anti-His antibody binders, primary screen, artefact control for SMM control protein annotation, biochemical, small-molecule microarray, 635 nm fluorescence (AID 1128); details: anti-His Alexa647 antibody binding, higher = more signal;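 further: score merges feature fluorescence with signal-to-noise for each printed compound spot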
[2] = test system: Human papillomavirus type 1a E7 protein (residues 1-88); assay: HPV1a E7 small-molecule binders, primary screen, biochemical, small-molecule microarray, residues 1-88, 635 nm (AID 1129); details: small-molecule microarray binding, fluorescence 635 nm; higher = more signal
[3] = biological target: Focal adhesion kinase 1 (Homo sapiens) (UniProt Q05397); assay: small-molecule microarray binders of FAK, primary screen, biochemical, 635/667 nm fluorescence, BSA, DTT (AID 1130); details: PTK2 binding, 635 nm fluorescence, higher = more signal;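 further: composite of spot emission at 667 nm and signal to noise over triplicate slides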
Chain of Focal adhesion kinase 1 (Homo sapiens) (Q05397 whole entry, looked up): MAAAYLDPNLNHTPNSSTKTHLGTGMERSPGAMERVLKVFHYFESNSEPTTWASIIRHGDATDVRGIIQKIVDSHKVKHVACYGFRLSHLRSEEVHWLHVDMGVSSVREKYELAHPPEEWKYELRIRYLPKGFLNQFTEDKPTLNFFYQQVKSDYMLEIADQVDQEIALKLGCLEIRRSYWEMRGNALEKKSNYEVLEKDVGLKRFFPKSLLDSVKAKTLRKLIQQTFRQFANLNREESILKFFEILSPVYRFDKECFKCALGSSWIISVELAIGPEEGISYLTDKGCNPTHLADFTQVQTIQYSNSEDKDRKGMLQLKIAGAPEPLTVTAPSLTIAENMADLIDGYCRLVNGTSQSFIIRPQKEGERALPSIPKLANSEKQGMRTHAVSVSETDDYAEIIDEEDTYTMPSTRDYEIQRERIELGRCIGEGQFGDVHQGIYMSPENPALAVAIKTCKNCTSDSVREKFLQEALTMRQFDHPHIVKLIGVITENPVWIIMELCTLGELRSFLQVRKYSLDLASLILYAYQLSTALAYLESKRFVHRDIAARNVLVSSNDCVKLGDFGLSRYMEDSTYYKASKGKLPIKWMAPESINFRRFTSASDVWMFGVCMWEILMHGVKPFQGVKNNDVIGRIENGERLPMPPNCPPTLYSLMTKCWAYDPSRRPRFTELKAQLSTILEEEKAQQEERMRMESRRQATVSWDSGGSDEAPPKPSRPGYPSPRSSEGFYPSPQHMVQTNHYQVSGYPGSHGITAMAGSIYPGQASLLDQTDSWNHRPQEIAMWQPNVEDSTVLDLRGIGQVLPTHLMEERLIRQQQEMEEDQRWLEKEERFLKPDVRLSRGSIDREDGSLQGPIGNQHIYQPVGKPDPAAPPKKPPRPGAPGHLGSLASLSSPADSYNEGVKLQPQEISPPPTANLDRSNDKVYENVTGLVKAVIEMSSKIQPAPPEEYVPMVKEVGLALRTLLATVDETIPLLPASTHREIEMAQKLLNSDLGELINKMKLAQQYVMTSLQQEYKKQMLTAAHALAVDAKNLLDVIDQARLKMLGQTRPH

[4] = test system: Fibrinogen (Alexa647-labelled); assay: fibrinogen binders on compound microarrays, profiling panel, artefact control for SMM control-protein annotation, biochemical, small-molecule microarray, 635/667 nm fluorescence (AID 1131); details: fibrinogen-A647 binding fluorescence, higher = more signal;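 further: z-score merges 667 nm fluorescence with per-spot signal-to-noise over triplicate slides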
[5] = biological target: Follistatin (Homo sapiens) (UniProt P19883); assay: follistatin binders on small-molecule microarrays, primary screen, biochemical, small-molecule microarray, 635/667 nm fluorescence (AID 1132); details: FST binding, 635 nm fluorescence, higher = more signal
Chain of Follistatin (Homo sapiens) (P19883 whole entry, looked up): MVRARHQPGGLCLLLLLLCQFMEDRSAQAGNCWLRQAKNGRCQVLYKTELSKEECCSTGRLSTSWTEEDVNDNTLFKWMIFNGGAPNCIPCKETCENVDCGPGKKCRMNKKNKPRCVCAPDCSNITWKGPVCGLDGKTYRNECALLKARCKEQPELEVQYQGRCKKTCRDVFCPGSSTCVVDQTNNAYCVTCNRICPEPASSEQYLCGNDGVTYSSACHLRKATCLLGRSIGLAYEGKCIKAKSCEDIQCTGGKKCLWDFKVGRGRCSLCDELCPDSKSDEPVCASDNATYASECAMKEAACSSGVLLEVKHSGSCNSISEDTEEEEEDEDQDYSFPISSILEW

[6] = biological target: Fibroblast growth factor 2 (Homo sapiens) (UniProt P09038); assay: FGF2 binders on small-molecule microarrays, primary screen, biochemical, small-molecule microarray, 635/667 nm fluorescence (AID 1133); details: small-molecule microarray binding, FGF2, fluorescence 635/667; higher = more signal
Chain of Fibroblast growth factor 2 (Homo sapiens) (P09038 whole entry, looked up): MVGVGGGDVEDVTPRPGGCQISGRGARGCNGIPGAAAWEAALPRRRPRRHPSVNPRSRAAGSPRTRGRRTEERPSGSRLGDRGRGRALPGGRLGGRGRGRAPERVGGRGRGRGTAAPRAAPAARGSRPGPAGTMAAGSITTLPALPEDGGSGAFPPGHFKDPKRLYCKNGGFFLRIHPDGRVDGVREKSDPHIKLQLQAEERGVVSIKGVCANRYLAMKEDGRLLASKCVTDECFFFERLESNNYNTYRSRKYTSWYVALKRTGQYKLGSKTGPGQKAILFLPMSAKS

[7] = mitochondrial membrane potential change in A549 cells, profiling panel, cell-based, JC-1 fluorescence, basal, 24 h, 100 nL (AID 1138); details: higher = more signal;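 further: A549 lung adenocarcinoma cells under basal conditions with no added stimulus; test concentration not given here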
Lefty1 = Lefty1 binders on small-molecule microarrays, primary screen, biochemical, small-molecule microarray, 635/667 nm fluorescence (AID 1139); details: small-molecule microarray binding, fluorescence 635/667; higher = more signal
[8] = test system: wheat germ agglutinin (Triticum aestivum), Alexa647-labelled; assay: wheat germ agglutinin binders on compound microarrays, profiling panel, artefact control for SMM control-protein annotation, biochemical, small-molecule microarray, 635/667 nm fluorescence (AID 1140); details: WGA-A647 binding, 635 nm fluorescence, higher = more signal;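 further: score merges 667 nm feature emission with signal to noise over triplicate slides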
[9] = biological target: Luciferin 4-monooxygenase (Photinus pyralis) (UniProt P08659); assay: firefly luciferase enzyme inhibitors, primary screen, biochemical, luminescence, purified enzyme, 2006 set (AID 1141); details: SteadyGlo luminescence, 30 min, higher = more signal, called active from +8 up or from −8 down;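 further: cell-free assay with purified firefly luciferase at 100 ng per well in PBS; test concentration not given here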
Chain of Luciferin 4-monooxygenase (Photinus pyralis) (P08659 whole entry, looked up): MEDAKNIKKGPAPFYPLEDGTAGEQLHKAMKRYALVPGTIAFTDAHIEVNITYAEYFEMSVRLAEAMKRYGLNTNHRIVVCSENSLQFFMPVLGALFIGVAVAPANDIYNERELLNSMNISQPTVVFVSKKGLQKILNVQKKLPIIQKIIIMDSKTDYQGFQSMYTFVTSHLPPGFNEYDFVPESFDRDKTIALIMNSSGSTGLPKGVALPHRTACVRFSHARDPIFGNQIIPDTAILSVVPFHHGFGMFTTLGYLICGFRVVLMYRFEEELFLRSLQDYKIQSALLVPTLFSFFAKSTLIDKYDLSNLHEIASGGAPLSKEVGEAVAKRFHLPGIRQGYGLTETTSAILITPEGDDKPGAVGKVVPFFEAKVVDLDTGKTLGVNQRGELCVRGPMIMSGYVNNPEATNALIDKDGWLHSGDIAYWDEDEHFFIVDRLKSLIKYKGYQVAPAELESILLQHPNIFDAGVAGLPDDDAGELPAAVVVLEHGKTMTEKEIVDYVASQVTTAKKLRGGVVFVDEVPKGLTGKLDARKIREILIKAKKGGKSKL

SMILES | composite z-score [1] | composite z-score [2] | composite z-score [3] | composite z-score [4] | composite z-score [5] | composite z-score [6] | z-score [7] | composite z-score (Lefty1) | composite z-score [8] | z-score [9]
C=C[C@H](C)[C@H](OC(=O)Nc1ccc(OC)cc1)c1ccc(O)c2ccccc12 | -0.732 | -0.337 | -0.208 | 0.604 | 0.782 | 0.39 | -1.6 | 0.47 | 0.0411 | -3.78 (inactive)
O=C(CS)NCCCCCNC(=O)[C@H]1C[C@H]2C(=O)N[C@@H](Cc3ccccc3)C(=O)N2[C@H]1c1cccc(OCCO)c1 | 2.51 | 1.16 | 0.181 | 0.748 | 1.37 | 1.77 | 1.17 | 1.45 | 0.788 | -2.3 (inactive)
NC(=O)NCC#Cc1ccc2c(c1)[C@]1(C(=O)N2)[C@H](c2ccc(O)cc2)N2[C@H](c3ccccc3)[C@H](c3ccccc3)OC(=O)[C@H]2[C@@H]1C(=O)N1CCN(c2ncccn2)CC1 | 1.05 | 0.855 | -0.75 | 0.486 | 0.743 | -0.0346 | -1.1 | -0.112 | 0.297 | -1.43 (inactive)
NC(=O)[C@]1(Cc2ccccc2)N=C(c2ccc(OCCCO)cc2)O[C@@H]1c1ccccc1 | 1.15 | 1.12 | 0.246 | 0.977 | 0.368 | -0.555 | -1.04 | -0.524 | 1.05 | -0.354 (inactive)
Cc1c(NC(=O)/C(C#N)=C/C=C/c2ccccc2)c(=O)n(-c2ccccc2)n1C | 0.378 | 0.466 | -0.358 | 0.68 | 0.58 | 0.366 | -0.158 | 0.451 | 0.343 | -5.86 (inactive)
Cc1cc(C)c(C(O)C2C=CC3C(=O)NC(=O)C3N2Nc2ccccn2)c(C)c1 (stereo not given) | 0.735 | 1.03 | 0.471 | 0.925 | 1.11 | -0.719 | 0.513 | 0.0668 | 0.994 | -1.56 (inactive)
Cc1ccc(S[C@]2(C(=O)NCC(F)(F)F)CC(=O)N(C3Cc4ccccc4C3)[C@@H]2c2ccc(CO)cc2I)cc1 | -1.2 | -0.38 | -0.493 | -0.161 | -1.14 | -1.01 | 0.496 | -1.36 | 0.0728 | -0.727 (inactive)
COc1c(C)cc(-c2cc3c(c(-c4ccccc4)n2)[Si](C(C)C)(C(C)C)O[C@H]3c2ccccc2)cc1C | 0.235 | -0.26 | -0.0638 | -0.243 | 0.145 | -0.212 | 0.125 | 0.377 | 0.124 | 0.407 (inactive)
C=CC[C@@]1(C(=O)OC)N=C(c2ccc(OCCCO)cc2)O[C@@H]1c1ccccc1CN=[N+]=[N-] | 0.78 | 0.996 | 0.242 | 0.0758 | 1.05 | 0.0452 | 0.00108 | 0.543 | -0.0321 | 0.668 (inactive)
COCCn1c(C(=O)N(C)C)cc2c1C[C@H]1CN(C(=O)c3ccccc3)[C@@](Cc3ccc(F)cc3)(C(=O)OC)[C@@H]21 | 2.3 | 1.1 | 0.169 | 0.485 | 0.134 | -0.158 | 0.33 | -0.0481 | 1.11 | -0.663 (inactive)
COC(=O)[C@@]1(Cc2ccc(F)cc2)[C@H]2c3cc(C(=O)N(C)C)n(Cc4ccccn4)c3C[C@H]2CN1C(=O)c1ccccc1 | 1.12 | 1.26 | 1.08 | 0.685 | 0.251 | -0.281 | 1.04 | -0.12 | 0.647 | 3 (inactive)
C=CCC(OC(C)=O)[C@@H]1[C@@H](N(Cc2ccc(-c3cccc(C(F)(F)F)c3)o2)C(=O)c2ccc(C)cc2)c2cc(OCCCO)ccc2N1C(=O)c1ccc2ccccc2n1 (stereo not given in full) | -0.614 | -0.369 | -0.223 | 0.33 | 0.839 | 0.131 | 0.61 | 0.727 | 0.717 | -1.25 (inactive)
[N-]=[N+]=NCc1ccccc1[C@H]1OC(c2ccc(OCCCO)cc2)=N[C@@]1(Cc1ccccc1)C(=O)NCC(O)CO (stereo not given in full) | 1.86 | 1.25 | 1.08 | 0.726 | 0.474 | -0.0723 | 1.2 | -0.994 | 0.486 | 0.142 (inactive)
